Set-up in all cases: scale not given: direction of the effect not stated beside the values
For assay [1], the target named is Protein translocase subunit SecA (Escherichia coli (strain K12)) (UniProt P10408). Briefly: Assay to Identify E. coli SecA ATPase Inhibitors. It counts as functional. Conditions: 30 µM.
For assay [2], the target named is T1, Ubiquitin-activating enzyme e1, putative (Leishmania donovani (strain BPK282A1)) (UniProt E9BSI1).
T1 sequence (whole entry): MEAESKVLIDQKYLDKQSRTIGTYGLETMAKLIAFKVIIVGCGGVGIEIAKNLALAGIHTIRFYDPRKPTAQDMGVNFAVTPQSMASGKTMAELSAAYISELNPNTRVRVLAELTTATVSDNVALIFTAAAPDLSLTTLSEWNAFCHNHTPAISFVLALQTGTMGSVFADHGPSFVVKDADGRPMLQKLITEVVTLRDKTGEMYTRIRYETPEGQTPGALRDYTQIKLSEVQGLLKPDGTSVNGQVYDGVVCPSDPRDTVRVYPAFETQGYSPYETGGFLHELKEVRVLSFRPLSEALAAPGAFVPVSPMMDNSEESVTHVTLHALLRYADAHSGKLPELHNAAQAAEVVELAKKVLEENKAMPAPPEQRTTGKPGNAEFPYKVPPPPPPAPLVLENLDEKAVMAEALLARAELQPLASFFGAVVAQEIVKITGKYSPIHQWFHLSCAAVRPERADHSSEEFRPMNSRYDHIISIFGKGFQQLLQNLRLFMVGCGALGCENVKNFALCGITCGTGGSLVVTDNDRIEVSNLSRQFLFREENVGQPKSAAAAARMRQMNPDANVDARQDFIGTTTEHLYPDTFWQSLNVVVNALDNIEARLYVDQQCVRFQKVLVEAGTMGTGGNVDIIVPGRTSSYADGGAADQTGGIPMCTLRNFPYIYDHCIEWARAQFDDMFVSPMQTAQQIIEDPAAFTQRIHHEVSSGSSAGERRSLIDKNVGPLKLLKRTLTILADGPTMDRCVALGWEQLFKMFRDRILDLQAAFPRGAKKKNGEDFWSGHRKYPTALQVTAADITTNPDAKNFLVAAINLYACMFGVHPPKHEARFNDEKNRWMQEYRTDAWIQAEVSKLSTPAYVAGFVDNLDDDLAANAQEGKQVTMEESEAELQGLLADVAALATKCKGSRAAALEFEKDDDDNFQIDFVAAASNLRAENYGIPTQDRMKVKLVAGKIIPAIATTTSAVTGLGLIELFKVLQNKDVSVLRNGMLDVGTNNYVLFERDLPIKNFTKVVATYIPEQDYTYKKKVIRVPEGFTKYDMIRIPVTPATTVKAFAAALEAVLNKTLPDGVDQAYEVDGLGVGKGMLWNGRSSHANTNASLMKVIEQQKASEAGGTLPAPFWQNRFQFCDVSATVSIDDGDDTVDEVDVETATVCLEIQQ
Description: Leishmania donovani Ubiquitin Activating Enzyme (LdE1). The note with it: 30 µM. The format is functional.

For assay [3], the target named is AMP-activated protein kinase, AMPK (Homo sapiens) (UniProt P54646+O43741+P54619+Q9UGJ0+Q9Y478+Q13131+Q9UGI9). Briefly: AMP-dependent Kinase enzyme assay. An in vitro enzyme assay that detects ADP turnover that is directly proportional to AMPK activity. This uses naive AMPK that is activated during the assay with MK-8722. The format is functional. Conditions: 30 µM.

In assay [4] the target is Sialic acid-binding Ig-like lectin 9 (Homo sapiens) (UniProt Q9Y336). Briefly: Hs-Siglec9 ALPHAscreen SOP 20170721. The note with it: 10 µM. In general terms: In Alpha technology, singlet oxygen from a donor bead excites a nearby acceptor bead.
Another assay relates to Trypanosoma cruzi. Briefly: Trypanosoma cruzi phosphomannomutase and mannose-1-phosphate guanylyltransferase assay. The format is functional. The note with it: 10 µM.
Assay [5] deals with T2, Arginase-2, mitochondrial (Homo sapiens) (UniProt P78540).
T2 sequence (whole entry): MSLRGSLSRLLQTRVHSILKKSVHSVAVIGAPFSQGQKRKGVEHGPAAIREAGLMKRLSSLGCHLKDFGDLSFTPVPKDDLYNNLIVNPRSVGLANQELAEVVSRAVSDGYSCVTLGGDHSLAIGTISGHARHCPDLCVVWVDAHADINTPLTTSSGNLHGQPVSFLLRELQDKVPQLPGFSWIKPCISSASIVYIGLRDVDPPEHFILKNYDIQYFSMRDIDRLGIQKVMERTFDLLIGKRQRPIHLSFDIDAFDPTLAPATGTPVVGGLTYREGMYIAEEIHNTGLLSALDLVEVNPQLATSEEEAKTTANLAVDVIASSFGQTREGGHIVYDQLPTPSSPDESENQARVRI
Briefly: in vitro enzyme assay to detect the production of urea directly proportional to the activity of Arginase II. Further: in the data most compounds retested in dose-response had high values. It counts as functional. Conditions: 33.3 µM.

Assay [6] addresses T3, Proteasome subunit beta (Trypanosoma cruzi) (UniProt O96673).
T3 sequence (whole entry): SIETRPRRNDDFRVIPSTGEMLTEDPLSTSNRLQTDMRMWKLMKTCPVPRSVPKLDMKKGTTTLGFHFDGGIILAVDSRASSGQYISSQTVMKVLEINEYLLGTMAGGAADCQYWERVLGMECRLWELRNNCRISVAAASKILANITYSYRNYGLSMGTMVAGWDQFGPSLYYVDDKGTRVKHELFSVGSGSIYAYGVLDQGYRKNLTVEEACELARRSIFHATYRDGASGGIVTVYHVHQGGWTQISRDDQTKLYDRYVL
Description: Trypanosoma cruzi proteasome chymotrypsin-like activity (TcProtChymo) assay. Further: in the data most compounds retested in dose-response had high values. It counts as functional. Conditions: 9.37 µM.

The species entered for another assay is Homo sapiens. Description: To identify inhibition of the IFN signalling (Jak-Stat) pathway via expression of an eGFP reporter gene under the control of an IFN-stimulated response element (ISRE) containing MxA promoter. It counts as functional. The note with it: 30 µM. For orientation: Reporter assays use an easily measured gene product as a stand-in for the process of interest.

Assay [7] deals with T4, Tyrosyl-tRNA synthetase, putative (Trypanosoma cruzi (strain CL Brener)) (UniProt Q4DSP6).
T4 sequence (whole entry): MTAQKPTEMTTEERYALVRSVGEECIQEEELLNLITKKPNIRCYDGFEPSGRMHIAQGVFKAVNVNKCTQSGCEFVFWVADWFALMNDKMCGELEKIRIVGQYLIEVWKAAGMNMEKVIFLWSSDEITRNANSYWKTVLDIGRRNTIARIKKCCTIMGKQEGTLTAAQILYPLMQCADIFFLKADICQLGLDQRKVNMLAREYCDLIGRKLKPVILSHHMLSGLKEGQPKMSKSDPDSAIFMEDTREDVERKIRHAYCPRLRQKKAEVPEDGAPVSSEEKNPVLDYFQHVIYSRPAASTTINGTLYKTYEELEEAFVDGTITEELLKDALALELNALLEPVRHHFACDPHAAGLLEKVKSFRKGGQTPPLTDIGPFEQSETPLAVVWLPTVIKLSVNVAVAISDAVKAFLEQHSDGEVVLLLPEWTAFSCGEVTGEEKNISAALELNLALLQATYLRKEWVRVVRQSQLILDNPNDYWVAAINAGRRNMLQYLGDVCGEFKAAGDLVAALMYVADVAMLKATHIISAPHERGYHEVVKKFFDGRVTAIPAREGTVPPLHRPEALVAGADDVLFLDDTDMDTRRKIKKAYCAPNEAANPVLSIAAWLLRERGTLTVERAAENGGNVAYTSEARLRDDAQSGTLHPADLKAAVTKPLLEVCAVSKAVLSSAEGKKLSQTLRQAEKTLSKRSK
Briefly: Trypanosoma cruzi tyrosyl tRNA synthetase (TcYRS) _High Tyrosine SOP. Further: in the data most compounds retested in dose-response had high values. It counts as functional. The note with it: 30 µM.

In assay [8] the target is T4, Tyrosyl-tRNA synthetase, putative (Trypanosoma cruzi (strain CL Brener)). Description: Trypanosoma cruzi tyrosyl tRNA synthetase (TcYRS) SOP. The format is functional. The note with it: 30 µM.
Assay [9] deals with Chromo domain-containing protein 1 (Saccharomyces cerevisiae (strain ATCC 204508 / S288c) (Baker's yeast)) (UniProt P32657). Description: ScCHD-1 Enzyme Inhibition Assay. Further: in the data most compounds retested in dose-response had high values. It counts as functional. Conditions: 30 µM.

For eleven compounds, Percent Effect results are on record in ChEMBL document CHEMBL3988442, “University of Dundee, Small-Polar-MMV Screening Library” (2021).

For some of these results: Entries with a potency or affinity are not part of this list.

Protein translocase subunit SecA (Escherichia coli (strain K12)), sequence (P10408 whole entry): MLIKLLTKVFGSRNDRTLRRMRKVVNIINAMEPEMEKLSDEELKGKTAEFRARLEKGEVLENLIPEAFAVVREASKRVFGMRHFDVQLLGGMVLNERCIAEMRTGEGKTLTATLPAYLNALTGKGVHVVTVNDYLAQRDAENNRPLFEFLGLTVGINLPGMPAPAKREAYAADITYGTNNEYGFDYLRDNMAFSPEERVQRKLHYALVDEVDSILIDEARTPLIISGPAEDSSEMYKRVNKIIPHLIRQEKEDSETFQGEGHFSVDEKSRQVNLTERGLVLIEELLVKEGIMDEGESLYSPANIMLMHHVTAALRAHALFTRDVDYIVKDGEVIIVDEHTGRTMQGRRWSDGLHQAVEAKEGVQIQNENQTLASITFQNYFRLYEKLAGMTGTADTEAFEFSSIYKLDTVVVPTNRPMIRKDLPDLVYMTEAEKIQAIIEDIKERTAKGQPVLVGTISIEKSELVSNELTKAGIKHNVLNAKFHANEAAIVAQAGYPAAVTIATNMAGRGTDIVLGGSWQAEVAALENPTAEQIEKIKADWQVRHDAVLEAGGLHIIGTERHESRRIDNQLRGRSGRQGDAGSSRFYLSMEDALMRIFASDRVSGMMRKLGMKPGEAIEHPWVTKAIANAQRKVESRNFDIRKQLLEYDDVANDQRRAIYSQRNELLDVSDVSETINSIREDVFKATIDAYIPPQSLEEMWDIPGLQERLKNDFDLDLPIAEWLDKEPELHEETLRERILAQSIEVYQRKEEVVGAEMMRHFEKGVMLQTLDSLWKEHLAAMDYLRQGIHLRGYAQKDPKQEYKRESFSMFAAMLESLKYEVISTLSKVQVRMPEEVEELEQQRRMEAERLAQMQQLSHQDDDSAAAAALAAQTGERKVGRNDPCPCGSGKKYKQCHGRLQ
Sialic acid-binding Ig-like lectin 9 (Homo sapiens), sequence (Q9Y336 whole entry): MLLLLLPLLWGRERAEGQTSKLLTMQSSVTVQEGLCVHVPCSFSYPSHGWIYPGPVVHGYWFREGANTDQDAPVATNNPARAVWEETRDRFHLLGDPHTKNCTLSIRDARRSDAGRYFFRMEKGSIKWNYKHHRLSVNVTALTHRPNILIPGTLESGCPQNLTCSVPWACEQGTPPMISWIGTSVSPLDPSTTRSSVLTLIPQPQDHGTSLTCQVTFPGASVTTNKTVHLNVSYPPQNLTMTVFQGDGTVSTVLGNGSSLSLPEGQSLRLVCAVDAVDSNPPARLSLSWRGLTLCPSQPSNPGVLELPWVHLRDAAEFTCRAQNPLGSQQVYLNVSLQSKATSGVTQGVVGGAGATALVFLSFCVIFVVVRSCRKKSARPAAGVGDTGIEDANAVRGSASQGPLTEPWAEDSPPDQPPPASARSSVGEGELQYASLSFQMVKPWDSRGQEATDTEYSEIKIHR
Chromo domain-containing protein 1 (Saccharomyces cerevisiae (strain ATCC 204508 / S288c) (Baker's yeast)), sequence (P32657 whole entry, the tested form may be a part): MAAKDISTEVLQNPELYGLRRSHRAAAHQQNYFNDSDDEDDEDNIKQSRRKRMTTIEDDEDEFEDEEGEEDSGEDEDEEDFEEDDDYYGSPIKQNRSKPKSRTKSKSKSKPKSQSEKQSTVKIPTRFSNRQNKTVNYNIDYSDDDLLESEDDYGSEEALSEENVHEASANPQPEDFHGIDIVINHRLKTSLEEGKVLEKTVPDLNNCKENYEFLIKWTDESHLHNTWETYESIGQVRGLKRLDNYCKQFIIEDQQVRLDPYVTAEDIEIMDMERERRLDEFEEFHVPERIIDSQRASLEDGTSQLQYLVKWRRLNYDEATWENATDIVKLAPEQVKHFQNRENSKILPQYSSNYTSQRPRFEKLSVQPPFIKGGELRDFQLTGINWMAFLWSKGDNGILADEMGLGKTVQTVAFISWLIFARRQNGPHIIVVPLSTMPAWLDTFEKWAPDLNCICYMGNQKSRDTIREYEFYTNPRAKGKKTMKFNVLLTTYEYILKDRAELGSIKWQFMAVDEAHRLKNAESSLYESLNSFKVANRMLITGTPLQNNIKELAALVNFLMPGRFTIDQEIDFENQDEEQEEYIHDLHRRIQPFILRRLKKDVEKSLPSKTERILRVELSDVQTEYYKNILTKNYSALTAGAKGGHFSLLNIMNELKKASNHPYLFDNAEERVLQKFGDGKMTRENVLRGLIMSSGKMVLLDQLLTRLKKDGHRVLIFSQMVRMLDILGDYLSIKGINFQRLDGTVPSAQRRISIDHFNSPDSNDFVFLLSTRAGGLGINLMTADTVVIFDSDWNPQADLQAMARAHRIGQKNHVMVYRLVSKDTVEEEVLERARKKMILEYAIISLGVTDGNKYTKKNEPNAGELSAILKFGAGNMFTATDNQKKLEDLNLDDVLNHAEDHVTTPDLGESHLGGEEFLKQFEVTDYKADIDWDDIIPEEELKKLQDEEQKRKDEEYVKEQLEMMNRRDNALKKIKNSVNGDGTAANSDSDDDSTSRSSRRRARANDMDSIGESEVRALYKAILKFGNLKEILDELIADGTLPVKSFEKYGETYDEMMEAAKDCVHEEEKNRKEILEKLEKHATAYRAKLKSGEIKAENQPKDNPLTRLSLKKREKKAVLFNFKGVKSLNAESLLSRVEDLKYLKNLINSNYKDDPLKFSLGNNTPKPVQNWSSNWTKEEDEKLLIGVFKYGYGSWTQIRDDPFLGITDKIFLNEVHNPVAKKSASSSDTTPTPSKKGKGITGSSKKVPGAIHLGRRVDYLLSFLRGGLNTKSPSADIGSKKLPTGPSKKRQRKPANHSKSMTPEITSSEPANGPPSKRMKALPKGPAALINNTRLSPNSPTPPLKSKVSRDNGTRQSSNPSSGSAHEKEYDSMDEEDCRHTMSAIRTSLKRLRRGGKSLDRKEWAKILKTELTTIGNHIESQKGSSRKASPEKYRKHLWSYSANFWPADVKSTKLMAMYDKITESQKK

In the case of `COCC(=O)NC1CC2(CCN(Cc3ccco3)CC2)c2ccccc21` (stereo unspecified), the Percent Effect in [1] was -1.45%; in assay [2] it was 2.7%; in [3], -1.83%; in [4] it was 3.44%; with Trypanosoma cruzi, -7.92%; in assay [5], 2.23%. In addition, the Percent Effect in assay [6] is 24.2%; in the assay listed under Homo sapiens it was 4.53%; in assay [7] it was 2.16%; in [8], 5.13%; in assay [9], -3.97%.

As for `CN(C)Cc1ccnc(C2CCCN2Cc2cc[nH]n2)n1` (stereo unspecified), the Percent Effect in [1] was -6.5%; in [2], -6.76%; in [3] it was 10.3%; in [4] it was -1.81%; in the assay on Trypanosoma cruzi it was -1.78%; in assay [5] it was -1.16%. Besides, the Percent Effect was 6.08% in [6]; -0.845% in the assay filed under Homo sapiens; 3.23% in assay [7]; 3.9% in assay [8]; 1.51% in assay [9].

Turning to `CCN1CC(C(=O)N2CCC(Oc3ccccc3C)CC2)CC1=O` (stereo unspecified), the Percent Effect in assay [1] was -1.72%; in assay [2], 2.74%; in [3], 2.75%; in assay [4], 3.46%; in the assay with Trypanosoma cruzi, -7.94%; in assay [5], 2%. Also, the Percent Effect was 8.65% in assay [6]; 7.65% in the assay filed under Homo sapiens; 3.12% in assay [7]; 21% in [8]; -0.203% in assay [9].

Regarding `Cc1ccc(CN2C[C@@H]3COC[C@@H](NS(C)(=O)=O)[C@@H]3C2)o1`, the Percent Effect in assay [1] was -1.26%; in assay [2] it was 2.67%; in assay [3], -0.569%; in [4], -2.48%; with Trypanosoma cruzi, 8.69%; in assay [5] it was -54.7%. In addition, the Percent Effect in assay [6] was 12.5%; in the assay filed under Homo sapiens, -3.72%; in assay [7], 1.04%; in assay [8], 17.5%; in assay [9] it was -8.24%.

For the compound `CCOc1cccc(C(=O)N2CCN(c3nccc(OC)n3)CC2)c1`, the Percent Effect in assay [1] was -7.2%; in [2], 5.26%; in [3], 10.4%; in [4] it was -5.48%; with Trypanosoma cruzi it was -7%; in assay [5], 1.8%. Further, the Percent Effect in assay [6] was 6.51%; in the assay listed under Homo sapiens, 16.4%; in assay [7], -1.48%; in assay [8], 1.24%; in [9], -2.73%.

As for `O=C(C1CCOCC1)N1CCO[C@H]2[C@@H](OCc3ccncc3)CC[C@@H]21`, the Percent Effect in assay [1] is -7.25%; in assay [2], 16.2%; in assay [3] it was -5.41%; in assay [4], 21.1%; in the assay on Trypanosoma cruzi, 4.1%; in assay [5], 1.67%. The Percent Effect in assay [6] is 6.17%; in the assay listed under Homo sapiens, 32.4%; in assay [7] it was 2.97%; in assay [8], 13.4%; in assay [9], -6.34%.

On to `COc1ccc2nnc(CCCC(=O)NCc3cccn3C)n2n1`, for which the Percent Effect in assay [1] was -2.1%; in [2], 22.7%; in assay [3], -8.56%; in assay [4], 0.257%; in the assay with Trypanosoma cruzi it was 1.57%; in [5] it was 0.176%. Besides, the Percent Effect is 17.4% in assay [6]; -1.92% in the assay filed under Homo sapiens; 8.47% in [7]; -41% in [8]; -12% in [9].

Consider `Cc1cc(CN(C)Cc2cc3c(cc2OC(F)F)OCO3)on1`, for which the Percent Effect in [1] is -6.72%; in [2], 2.7%; in assay [3], 1.74%; in assay [4], -1.22%; with Trypanosoma cruzi, -0.684%; in [5], 3.23%. Moreover, the Percent Effect in assay [6] is 5.24%; in the assay filed under Homo sapiens, -2.07%; in [7], 0%; in assay [8], 1.24%; in [9] it was -2.37%.

Take `Nc1cc2c(nn1)CCN(C(=O)c1cccc3c1OCCO3)C2`: the Percent Effect in assay [1] is 0.377%; in assay [2] it was 2.6%; in assay [3] it was -2.26%; in [4] it was 6.77%; with Trypanosoma cruzi it was 8.24%; in assay [5], 0.356%. Further, the Percent Effect was 4.05% in [6]; 10.7% in the assay filed under Homo sapiens; 5.83% in assay [7]; 12.2% in assay [8]; -10.5% in assay [9].

For `CCc1nc(CN(C)CC2CCN(CC(C)O)CC2)no1` (stereo unspecified), the Percent Effect was -2.22% in [1]; 0% in assay [2]; -8.55% in assay [3]; 0.164% in assay [4]; 9.46% in the assay with Trypanosoma cruzi; -2.86% in [5]. The Percent Effect in [6] is 1.03%; in the assay listed under Homo sapiens it was -23.1%; in assay [7], 2.65%; in assay [8] it was 7.32%; in [9], -1.75%.

As to `Cc1ccc(CN(C)C(=O)CN2CCOC(Cn3cncn3)C2)o1` (stereo unspecified), the Percent Effect was 1.63% in assay [1]; 15.2% in assay [2]; -6.86% in assay [3]; -11.8% in [4]; -7.46% in the assay with Trypanosoma cruzi; 9.89% in assay [5]. Besides, the Percent Effect in assay [6] was 13%; in the assay listed under Homo sapiens it was 16.3%; in assay [7], 5.42%; in assay [8], 11.4%; in assay [9], -2.75%.
